Bioassay records: PubChem BioAssay, National Center for Advancing Translational Sciences (NCATS)
This is a sample that favours compounds with a hit; in the whole collection about 8.1% have one here.
KB-V1 MDR tox – qHTS assay for MDR1-selective chemotherapeutics: Primary screen using the drug-selected MDR subline cells KB-V1 | Potency, µM (titrated, usually from 46.1 µM), hits mostly cytotoxic | KB-V1 MDR cells viability, CellTiter-Glo, 72 h | 400,000 compounds, 3.4% hits; note: % is set by controls: 0 for no effect and ±100 for the full control effect; nearly all actives have a fitted effect of over 60% in size
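Luminescent ATP read-out (CellTiter-Glo, 10 min) measures survival of drug-selected KB-V1 MDR cells after 72 h, 37 degrees C compound exposure. Medium: phenol-red-free DMEM, 10% FBS. Values from fitted concentration-response curves.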
KB-3-1 tox – qHTS assay for MDR1-selective chemotherapeutics: Primary screen using the parental adenocarcinoma cell KB-3-1. KB-3-1 viability, CellTiter-Glo ATP luminescence, 72 h. Potency, µM (doses to about 46.1 µM), most hits filed as cytotoxic. 400,000 compounds, 1.4% hits. AID 1347075, 2019; note: % is set by controls: 0 for no effect and ±100 for the full control effect; nearly all actives have a fitted effect of over 60% in size
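Cells are dispensed, compounds pinned in, plates held at 37 °C for 72 h, then CellTiter-Glo is added and luminescence read after 10 minutes. Cell line: parental KB-3-1 in phenol-red-free DMEM, 10% FBS.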
MCF10A rereplic – A quantitative high throughput screen for small molecules that induce DNA re-replication in MCF 10a normal breast cells; MCF 10A DNA re-replication, Hoechst nuclear intensity, 48 h; Potency, µM (highest dose often 46.1 µM), without a hit: at the top dose activity, positive = re-replication, most hits filed as activators; 350,000 compounds, 2.9% hits; note: % of control where 0% means no effect; nearly all actives have a fitted effect of over 50% in size
ELG1 repair inh – qHTS screen for small molecules that inhibit ELG1-dependent DNA repair in human embryonic kidney (HEK293T) cells expressing luciferase-tagged ELG1. HEK293T ELG1-luciferase reporter, luminescence, 16 h; DNA damage induced by 5-fluorouridine. Potency, µM (highest dose often 46.1 µM), inactives show at the top dose activity change, negative = inhibition, hits mostly inhibitors. 330,000 compounds, 2.3% hits; note: % is set by controls: 0 for no effect and ±100 for the full control effect; nearly all actives have a fitted effect of over 55% in size
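Step one: seed 2,000 cells per well. Step two: pin-transfer compound or DMSO alongside 5-fluorouridine. Step three: incubate 16 hr, 37 °C, 5% CO2. Step four: add ONE-Glo, wait 30 min, read luminescence.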
SW480 rereplic – A quantitative high throughput screen for small molecules that induce DNA re-replication in SW480 colon adenocarcinoma cells. SW480 DNA re-replication, Hoechst DNA content imaging, 48 h. 340,000 compounds, 1.8% hits. Potency, µM (doses to about 46.1 µM), without a hit: at the top dose re-replication activation, usual class: activators; note: % of control where 0% means no effect; nearly all actives have a fitted effect of over 55% in size
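Hoechst fluorescence of nuclei (405 nm excitation, 500-530 nm emission) measured by plate-scanning imager after 48 hr compound exposure at 37 C; re-replication scored as increased number of nuclei with elevated intensity.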
* marks the source's active call; other numbers are inactive results; i = inactive; ? = inconclusive; . = no result given; [ ] = another dose, or the depositor's remark. Calls come from the whole dose curve; as a rule, active = well fitted curve in the direction sought with a large enough effect; inconclusive = small, poorly fitted or top-dose-only effect, or another doubt; inactive = no such curve, though single readings can be large; an effect the other way counts as inactive or inconclusive. Potency is the fitted concentration of half-maximal effect.

SMILES | KB-V1 MDR tox | KB-3-1 tox | MCF10A rereplic | ELG1 repair inh | SW480 rereplic
CC1(C(=O)Nc2ccc3c(c2)OCCO3)CN(S(C)(=O)=O)CC(=O)N1CCc1ccccc1 (stereo not given) | i | i | . | . | .
Cc1ccc(CNC(=O)c2cc3c(s2)-c2ccc(Cl)cc2SC3)cc1 | i | i | . | . | .
Clc1cccc(CSc2nnc(-c3c[nH]c4ccccc34)o2)c1 | ? | i | 11.2µM* | 0.0% | -4.7%
Cc1cccc(-c2nn(-c3ccccc3)cc2C(=O)N(C)CC(=O)Nc2ccc(N3CCOCC3)cc2)c1 | i | ? | 4.2% | 11.6µM* | -6.0%
Cc1ccc(C(=O)NCC(c2ccc(F)cc2)N2CCOCC2)cc1S(=O)(=O)N1CCOCC1 (stereo not given) | 20.6µM* | i | 7.1% | . | -2.4%
COc1ccc(C(CNC(=O)c2ccc(OCc3csc(C)n3)cc2)N2CCCC2)cc1 (stereo not given) | i | i | . | . | .
O=C(CC(c1cccs1)N1Cc2ccccc2C1=O)Nc1ccc(F)cc1 (stereo not given) | i | i | . | . | .
Cc1ccc(S(=O)(=O)Nc2ccc(-c3cn4ccc(C)cc4n3)cc2)cc1 | i | i | 20.6µM* | -29.5% | 0.731µM*
COc1cc(/C=N/N=C2/NC(=O)C(Cc3ccccc3)S2)ccc1O (stereo not given) | ? | i | 18.4µM* | ? | 27.5%
CCC1(C)Cc2c(sc3nnn(CC(=O)Nc4ccccc4)c(=O)c23)CO1 (stereo not given) | 7.31µM* | i | -2.6% | ? | 2.1%
COc1ccc(CN(CCC(c2ccccc2)c2ccco2)C(=O)c2ccco2)cc1 (stereo not given) | i | i | ? | ? | -3.6%
COc1ccc2c(Cn3cnc4cc([N+](=O)[O-])ccc4c3=O)cc(=O)oc2c1 | 4.61µM* | 4.61µM* | 9.2µM* | ? | 5.8µM*
CC1CCN(C(=O)c2cc(N3C(=O)C4C5CCC(C5)C4C3=O)ccc2Cl)CC1 (stereo not given) | . | . | . | -3.2% | .
Cc1cccc(/C=C2\Sc3ccc(C(=O)N4CCC(C(N)=O)CC4)cc3N(C)C2=O)c1 | i | ? | -4.1% | -16.7% | 2.3%
Cc1ccc(C)c2sc(N3CCN(C(=O)C(C)(C)C)CC3)nc12 | i | i | . | . | .
CCc1ccc(OCC(=O)c2c(O)c3ccccc3oc2=O)cc1 | i | i | ? | 5.0% | 8.5%
Cc1ccc(S(=O)(=O)N2CCCC2C(=O)N(C)Cc2cccs2)cc1 (stereo not given) | 20.6µM* | i | 6.7% | ? | -5.9%
COC(=O)c1c(NC(=O)c2nc(SCc3ccc(F)cc3)ncc2Cl)sc2c1CCCC2 | i | i | . | . | .
CCCCN1C(=O)C(=O)c2cc(Cl)ccc21 | ? | ? | 23.1µM* | ? | ?
O=c1c2ccccc2ncn1-c1ccccc1[N+](=O)[O-] | i | i | 11.6% | 3.8% | -4.6%
CCn1c(NC(=O)C(C)C)c2ccccc2nc1=O | i | i | -0.6% | -2.2% | -13.6%
Cc1ccc(S(=O)(=O)Oc2ccccc2/C=N/Nc2ccc(C(=O)O)cc2)cc1 | ? | i | 18.4µM* | ? | ?
COc1ccc(NC(=O)c2cc3c(Cl)nc4ccccc4c3s2)c(OC)c1 | i | i | 0.0% | 12.2% | 1.3%
CCCN(CC(=O)Nc1ccccc1C)C(=O)c1nn(CC)c(=O)c2ccccc12 | 8.2µM* | i | -3.4% | 0.5% | -3.2%
COc1ccc(C(=O)c2sc3nc(-c4ccc(OC)cc4)ccc3c2N)cc1 | ? | i | ? | ? | ?
SMILES | KB-V1 MDR tox | KB-3-1 tox | MCF10A rereplic | ELG1 repair inh | SW480 rereplic
CC1(C)CC2CC(C)(CN2S(=O)(=O)c2ccc(C(=O)Nc3ccc(S(=O)(=O)N4CCOCC4)cc3)cc2)C1 (stereo not given) | ? | ? | -3.5% | 16.1% | -10.7%
CCOC(=O)C(=O)Nc1cc(C)nn1-c1nc2ccccc2[nH]1 | i | i | -5.1% | ? | -3.0%
O=C(/C=C/c1ccc(Cl)cc1Cl)Nc1ccc(CN2CCOCC2)cc1 | i | ? | 8.2µM* | ? | ?
COc1ccc(Cl)cc1NC(=O)c1cc(-c2ccc3c(c2)OCO3)on1 | i | i | . | . | .
O=C(Nc1ccc(C(=O)OCc2cc(=O)n3nc(C4CC4)sc3n2)cc1)c1cccc(F)c1 | ? | i | . | . | .
COc1ccc(/C=C2\Sc3ccc(C(=O)NCc4cccnc4)cc3N(C)C2=O)cc1OC | i | i | ? | 18.3µM* | ?
C=CCCC1(C)C(=O)N(c2ccccc2)c2ccccc21 (stereo not given) | ? | ? | ? | ? | 18.4µM*
CC(C)Cn1c(-c2csc3c2CCCC3)n[nH]c1=S | 20.6µM* | i | 8.5% | -7.5% | -8.1%
Oc1cccc(/C=N/N2CCN(c3ccccn3)CC2)c1 | i | i | -0.6% | ? | -7.5%
O=C(O)c1ccccc1SC1=NS(=O)(=O)c2ccccc21 | ? | i | . | . | .
CCC(=O)N1CCN(c2ccc(Cl)cc2NC(=O)c2ccc([N+](=O)[O-])o2)CC1 | i | i | ? | -16.7% | 9.2µM*
O=C(c1ccc2c(c1)C(=O)N(CCCO)C2=O)c1ccc2c(c1)C(=O)N(CCCO)C2=O | i | i | -2.5% | -1.1% | -2.5%
Cc1ccccc1CNC(=O)C1CCN(S(=O)(=O)Cc2ccccc2)CC1 | i | i | . | . | .
CCOC(=O)C1=C(NC(=S)NC(=O)c2ccccc2)c2ccccc2CC1(C)CC (stereo not given) | ? | 16.4µM* | 13µM* | -18.8% | 9.6%
CC(=O)Nc1ccc(C=NN=C2c3ccccc3-c3ccccc32)cc1 | 18.4µM* | i | ? | . | 0.5%
C[C@H]1CN([C@@H](C)CO)C(=O)Cc2cc(NS(=O)(=O)c3ccc(Cl)cc3)ccc2O[C@@H]1CN(C)C(=O)Nc1cccc2ccccc12 | ? | i | ? | -0.7% | -11.4%
Cc1nc(/C=C/c2ccccc2)[nH]c(=O)c1-c1ccccc1 | 18.4µM* | ? | ? | ? | ?
O=C(c1cc(N2C(=O)C3C4CCC(C4)C3C2=O)ccc1Cl)N1CCN(c2ccccc2)CC1 (stereo not given) | 3.26µM* | i | -35.6% | ? | ?
Cc1ccc(NC(=O)COCC(=O)Nc2ccc(F)cc2)cc1 | i | i | -1.7% | -11.0% | -9.5%
Cc1cc(C)c(S(=O)(=O)Oc2ccccc2[N+](=O)[O-])c(C)c1 | 14.6µM* | i | 6.51µM* | . | 20.6µM*
Cc1c(NC(=O)COC(=O)c2cccn2C)c(=O)n(-c2ccccc2)n1C | i | i | 0.0% | -2.3% | 0.5%
CC(NCc1ccc(-c2ccccc2)cc1)C(O)c1ccccc1 (stereo not given) | i | i | 25.9µM* | -28.8% | 4.11µM*
